ZTA counter – counter-screen for EBNA-1 inhibitors: inhibitors of Epstein-Barr virus ZTA; actives 0.15% (n = 320,000); AID 2234; ZTA-DNA binding, fluorescence polarization; inhibition, % at 11 µM; in the data active = inhibition above about 33%
dFosB act – activators of delta FosB homodimer, primary screen, biochemical, fluorescence polarization, TAMRA-CDK5 oligo, single point. purified delta FosB; percent of positive-control signal above neutral wells. activation, % at 25 µM. Protein FosB (Mus musculus), P13346. actives 0.99% (n = 340,000);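 active = mean activation above about 17%, with every replicate also reaching it, limit read from the data, passing the limit was not always enough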
Rpn11 block – Rpn11 (PSMD14) deubiquitinase inhibitors, primary screen, biochemical, fluorescence polarization, uHTS | inhibition, % at 20 µM | human 26S proteasome, Ub4-pepOG fluorescence polarization; 20S core pre-blocked with epoxomicin | actives 0.59% (n = 360,000);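 active = inhibition at 20 µM, scaled to each plate's controls, above about 33%, limit read from the data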
TPT1 inhibitor – Candida albicans TPT1 enzyme inhibitors, primary screen, biochemical, fluorescence polarization | recombinant caTPT1, FP RNA substrate dephosphorylation | actives 0.81% (n = 300,000) | AID 1962, 2009 | tRNA 2'-phosphotransferase TPT1 (Candida albicans SC5314) | inhibition, % at 5 µM;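 active = inhibition above the mean of all tested compounds plus 3 SD, set per screening campaign, cut at about 24% in these data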;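 also: plate controls were DMSO alone for no effect and ferristatin control at 100 nM for full effect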
EBNA-1 inh – EBNA-1 DNA-binding inhibitors, primary screen, biochemical, fluorescence polarization. AID 1950, 2009. actives 0.34% (n = 300,000). inhibition, % at 14.8 µM; in the data active = inhibition above about 28%
NR3A LBD binder – binders of NR3A ligand-binding domain, primary screen, biophysical, differential scanning fluorimetry, uHTS | NR3A LBD differential scanning fluorimetry, Tm shift; 0% = protein alone, 100% = glycine-bound protein | Tm shift relative to glycine control, % at 25 µM | actives 2.5% (n = 340,000);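 active = melting temperature shift of at least 10% of the positive control shift, at one fixed dose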
Rpn11 inh conf – Rpn11 (PSMD14) deubiquitinase inhibitors, confirmation, biochemical, fluorescence polarization, single concentration; shares compounds with Rpn11 block; purified human 26S proteasome, Ub4-pepOG fluorescence polarization; proteasome pretreated with epoxomicin; inhibition, % at 20 µM; actives 29% (n = 1,900); AID 602318, 2012
MMP-2 inh – MMP-2 enzyme inhibition, confirmation, counter-screen for RPN11 inhibitor project, biochemical, fluorescence, single concentration. shares compounds with Rpn11 block. inhibition, % at 20 µM. actives 4% (n = 1,900). AID 602330, 2012. recombinant MMP-2, FRET peptide cleavage fluorescence;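 also: human MMP-2 activated beforehand with APMA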
Thrombin inh – bovine thrombin protease inhibition, confirmation, counter-screen for Rpn11 inhibitor project, biochemical, fluorescence polarization, single concentration. shares compounds with Rpn11 block. bovine thrombin cleavage of Ub4-pepOG. inhibition, % at 20 µM. actives 13% (n = 1,900);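 active = mean inhibition at least 40% at 20 µM, or signal 3 deviations below plate average, so some actives read negative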;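 also: plate controls were thrombin with DMSO for no effect and buffer wells lacking thrombin for full effect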
Target sequence (P00735 whole entry, looked up): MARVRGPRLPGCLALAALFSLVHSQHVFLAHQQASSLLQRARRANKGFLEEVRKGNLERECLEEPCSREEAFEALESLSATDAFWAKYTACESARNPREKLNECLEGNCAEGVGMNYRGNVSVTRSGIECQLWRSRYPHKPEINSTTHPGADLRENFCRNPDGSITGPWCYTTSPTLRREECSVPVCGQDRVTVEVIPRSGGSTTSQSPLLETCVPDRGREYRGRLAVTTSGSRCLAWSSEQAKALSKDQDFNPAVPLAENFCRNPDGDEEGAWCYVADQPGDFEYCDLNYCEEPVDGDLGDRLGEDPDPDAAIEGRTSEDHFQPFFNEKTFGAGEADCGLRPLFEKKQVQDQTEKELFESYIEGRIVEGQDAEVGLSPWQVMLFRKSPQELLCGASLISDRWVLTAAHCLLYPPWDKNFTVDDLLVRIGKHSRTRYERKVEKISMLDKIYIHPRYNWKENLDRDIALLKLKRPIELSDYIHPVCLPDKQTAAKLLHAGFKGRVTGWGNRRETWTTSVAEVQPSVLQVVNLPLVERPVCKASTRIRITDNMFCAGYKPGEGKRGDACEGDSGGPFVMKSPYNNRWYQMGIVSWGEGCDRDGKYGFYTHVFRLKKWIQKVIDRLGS
An asterisk follows results filed as active; u = inconclusive; x = no result given; + = active, no number; ! = not active in a repeat. Most compounds without a hit are left out; they make up all but 4.5% or so of the library. Rule as the data show it, unless noted: active = inhibition above about 40%; inactive = the rest.

SMILES | ZTA counter | dFosB act | Rpn11 block | TPT1 inhibitor | EBNA-1 inh | NR3A LBD binder | Rpn11 inh conf | MMP-2 inh | Thrombin inh
CCN(CC)S(=O)(=O)c1ccc(N2CCOCC2)c(NCC(=O)Nc2ccc(F)cc2)c1 | -5 | -7 | -9 | 1 | -2 | -1 | x | x | x
O=C(N/N=C/c1ccc(Cl)c([N+](=O)[O-])c1)c1ccc2c(c1)OCCO2 | x | u | 127* | x | x | -3 | 36 | 54* | -1
C/C(=N\NC(=O)c1c(Cl)c(C)nn1C)c1ccc(NC(=O)C2CCC2)cc1 | -1 | 1 | -2 | 1 | -6 | 1 | x | x | x
CCCC(=O)NC(c1cccs1)c1cc([N+](=O)[O-])c2cccnc2c1O (stereo unspecified) | 7 | -17 | 47* | -1 | 2 | -7 | 66* | 36 | -7
Cc1ccc(NC(=O)CN(C)C(=O)/C=C/c2ccc3c(c2)OCO3)cc1 | 1 | -7 | -1 | x | x | 3 | x | x | x
O=C(Cn1c(=O)oc2ccccc21)Nc1cccc(Cl)c1 | 14 | 3 | -12 | 4 | 8 | -5 | x | x | x
COCC1CCN(Cc2cn[nH]c2-c2ccc(OC)c(F)c2)C1 (stereo unspecified) | -6 | -8 | 1 | -3 | -13 | 0 | x | x | x
O=C(N/N=C/c1ccc(OC(=O)c2ccc3c(c2)OCO3)cc1)c1cncc(Br)c1 | 16 | -9 | + | 0 | 1 | -11 | 5 | 8 | -1
COC(=O)CS(=O)(=O)c1ccc(C)cc1 | -5 | 7 | -4 | -1 | 1 | 2 | x | x | x
CC(=O)c1cccc(CN2CCN(C(C)C)C(CCO)C2)c1 (stereo unspecified) | -6 | -4 | -10 | -3 | 3 | -4 | x | x | x
COc1ccc(CNC(=O)C[C@H]2C[C@H](C(=O)N3CCCCC3)[C@@]3(CCc4ccccc4)c4[nH]c5cc(-c6ccco6)ccc5c4CCN3C2=O)cc1OC | x | 1 | 56* | x | x | 3 | 3 | -2 | -5
O=C(Nc1nc2c(s1)CCCC2)c1ccc(Br)o1 | 4 | 1 | 90* | -4 | 7 | 11* | -3 | 2 | 3
COc1ccc(NC(=O)Nc2nnc(Cc3ccc(F)cc3)s2)cc1 | x | 1 | 59* | x | x | 2 | 27 | 2 | 27
CCOC(=O)c1ccc2c(c1)C1C=CCC1C(C(=O)O)N2 (stereo unspecified) | 23 | x | x | 9 | 19 | x | x | x | x
O=C(CCc1nc2ccccc2s1)NC1CCOC1=O (stereo unspecified) | -3 | -8 | 0 | 3 | 3 | -1 | x | x | x
O=[N+]([O-])c1ccc(Nc2c3ccccc3nc3ccccc23)cc1 | x | -12 | -4 | x | x | 5 | x | x | x
O=C(Cn1c2ccccc2c(=O)c2ccccc21)N/N=C/c1cc([N+](=O)[O-])ccc1N1CCCCC1 | 0 | -1 | 59* | 3 | 4 | -3 | 18 | -10 | 17
COc1ccccc1C(=O)N/C(N)=N/c1nc2ccccc2o1 | -1 | 5 | 59* | 14 | 6 | -2 | 51* | -38 | 8
O=C(Nc1ccc(-c2nnc(-c3ccccc3)o2)cc1)C(F)(F)F | 11 | 1 | 43* | -5 | 9 | 9 | -24 | -14 | -20
Clc1ccc(CN2CCC(c3nc4ccc(Cl)cc4[nH]3)CC2)cc1 | -10 | -2 | 55* | 5 | -2 | -2 | 7 | -5 | 8
COc1ccc(/C=C/C(=O)Nc2cc(C)nn2-c2nc3ccccc3[nH]2)cc1 | -3 | -12 | 6 | -4 | 5 | 1 | x | x | x
Cc1c(C(=O)N(C)c2ccc(Cl)cc2)cnn1-c1ccccc1 | 4 | -6 | 5 | 0 | -10 | -9 | x | x | x
CCN(CC)Cc1c(C(=O)N/N=C/c2ccncc2)nnn1-c1nonc1N | -2 | -3 | + | -4 | -14 | -4 | -9 | 8 | -4
CCOC(=O)c1sc(Nc2ccc(C)cc2C)nc1C | 6 | 1 | 36* | 2 | -4 | 1 | -8 | 17 | -22
CCOC(=O)N1CCN(C(=O)c2cc(OC)c(OC)c(OC)c2)CC1 | -3 | 2 | 35* | -3 | 5 | 1 | -9 | -19 | 3
SMILES | ZTA counter | dFosB act | Rpn11 block | TPT1 inhibitor | EBNA-1 inh | NR3A LBD binder | Rpn11 inh conf | MMP-2 inh | Thrombin inh
COCCNC(=O)CN(CC1CCCO1)C(=O)CCC(=O)Nc1ccccn1 (stereo unspecified) | -9 | -8 | 50* | -5 | -2 | 3 | -13 | -30 | -21
CC1(C)Cc2c(C#N)c(SCCO)nc(N3CCOCC3)c2CO1 | -1 | -5 | -12 | 0 | 4 | -4 | x | x | x
COc1ccc(N2CCN(C(=O)CSc3ncccc3-c3nc4ccccc4[nH]3)CC2)cc1 | -9 | -9 | 36* | 13 | -13 | -1 | 8 | 22 | 12
CC1C(=O)N2CCCc3cc(S(=O)(=O)N(C)c4ccccc4)cc1c32 (stereo unspecified) | -8 | -17 | 11 | 2 | -9 | -1 | x | x | x
CC(C)N1CCc2c(sc(NC(=O)c3nc4ccccc4s3)c2C(N)=O)C1 | -5 | -29 | 61* | 19 | -3 | -4 | 22 | 5 | 10
COc1ccc2c(c1)Cc1sc(NC(=O)c3ccco3)nc1-2 | 3 | -10 | 152* | -4 | -2 | -27 | -5 | -31 | -9
CCOC(=O)N1CCN(C(=O)c2cccc(S(=O)(=O)Nc3ccc(Br)cc3)c2)CC1 | 2 | -7 | -7 | -4 | -1 | -1 | x | x | x
Cn1c(=O)oc2cc(S(=O)(=O)N3CCN(c4ccccc4F)CC3)ccc21 | -7 | 3 | 48* | 7 | -8 | 12* | 71* | -35 | 16
O=C(CCCN1C(=O)/C(=C/c2ccco2)SC1=S)Nc1ccccc1C(=O)O | 23 | -13 | 68* | 3 | 5 | 0 | 4 | 38 | -1
O=C(c1ccco1)N1CCN(C(=O)c2cnn(-c3ccc(Cl)cc3)c2C2CCNCC2)CC1 | 13 | -2 | 5 | 0 | 0 | 0 | x | x | x
O=C(NNC(=O)c1cccnc1SCc1cccc([N+](=O)[O-])c1)c1ccc(F)cc1 | -1 | 7 | -2 | 0 | -4 | -6 | x | x | x
